Laboratory results as given in PubChem BioAssay (NCATS).
“And” between values parts separate entries of the source, which are not always exact repeats. Equal entries are not always repeated. Results filed as inconclusive are left out. Values without a mark were called inactive. The source made the active and inactive calls. Calls come from the whole dose curve; as a rule, active = well fitted inhibition curve with a large enough effect; inconclusive = small, poorly fitted or top-dose-only effect; inactive = flat fitted curve, though single readings scatter.

System: CRL-7250
Assay: Cytotoxic Profiling of Annotated Libraries Using Quantitative High-Throughput Screening (AID 1296008); note: nearly all actives have a fitted effect of over 60% in size
Details: Five cell lines viability, CellTiter-Glo ATP luminescence, 48-72 h; max response: hits give low values
In short: (§1)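 Cells exposed to compounds for 48 or 72 hr at 37 degrees Celsius. Viability read as ATP-coupled luminescence with CellTiter-Glo after 10 min at room temperature.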
% is set by controls: 0 for no effect and ±100 for the full control effect; potency is the fitted concentration of half-maximal effect.

SMILES	max response	outcome	Potency
CCN1CCCC1CNC(=O)C(O)(c1ccccc1)c1ccccc1 (stereo not given)	-23.4%	–	–
O=C1CN2CCOC2(c2ccccc2Cl)c2cc(Cl)ccc2N1 (stereo not given)	–	inactive	–
CN1C2CCC(C)(C)C1CC(OC(=O)C(O)(c1cccs1)c1cccs1)C2 (stereo not given)	-6.95%	–	–
C=CCN1CC[C@]23CCCC[C@H]2[C@H]1Cc1ccc(O)cc13	1.58%	–	–
COc1cc(C[C@@H](C)N)c(OC)cc1C	-47.5%	–	–
CCOC(=O)C1(c2ccccc2)CCN(CCc2ccc(N)cc2)CC1	-7.28%	–	–
CCC(=O)C(CCN(C)C)(c1ccccc1)c1ccccc1	-11.9%	–	–
ClCc1cccc(Cl)c1	-10.5%	–	–
CC(Cc1ccc2c(c1)OCO2)NO (stereo not given)	-0.759%	–	–
C[C@@H]1C[C@@H]([C@H](O)CC2CC(=O)NC(=O)C2)C(=O)[C@@H](C)C1	–	–	1.33 µM (active) and 833 nM (active)
CNC(C)Cc1ccc2c(c1)OCO2 (stereo not given)	4.98%	–	–
O=C(O)c1nn(Cc2ccc(Cl)cc2Cl)c2ccccc12	-5.04% and -7.58%	–	–
CCC1(c2cnc[nH]2)Cc2ccccc2C1	-7.94%	–	–
Nc1ccccc1C(=O)OCC(O)CO (stereo not given)	1.8%	–	–
COc1ccc(OC)c(CC(C)N)c1 (stereo not given)	-3.68%	–	–
C1CN2CCC1CC2	-5.27%	–	–
CCOC(=O)c1cncn1C(C)c1ccccc1 (stereo not given)	3.39%	inactive	–
COc1cc(CC(C)N)cc2c1OCO2 (stereo not given)	-5.81%	–	–
C[C@]12CC[C@H]3[C@@H](CCC4=CC(=O)CC[C@@H]43)[C@@H]1CC[C@@H]2O	-5%	–	–
CCOC(=O)C(c1c(O)c2ccccc2oc1=O)c1c(O)c2ccccc2oc1=O	-6.62%	–	–

SMILES	max response	outcome	Potency
C[C@@H]1CN(C2CCC(C#N)(c3ccc(F)cc3)CC2)CC[C@]1(C(=O)O)c1ccccc1 (stereo not given in full)	–	inactive	–
CNC(C)Cc1ccccc1OC (stereo not given)	-10.9%	–	–
O=c1[nH]c2cc(Cl)ccc2n1C1CCNCC1	–	inactive	–
O=C(N[C@H]1N=C(c2ccccc2F)c2cccc3c2N(CC3)C1=O)c1cc2ccccc2[nH]1	2.91%	–	–
CCC1(c2cccc(O)c2)CCCCN(C)C1 (stereo not given)	-9.91%	–	–
COP(=S)(OC)Oc1ccc(S(N)(=O)=O)cc1	–	inactive	–
C[C@@H]1O[C@@H](O[C@@H]2C=C3CC[C@@H]4[C@H](CC[C@]5(C)[C@@H](c6ccc(=O)oc6)CC[C@]45O)[C@@]3(C)CC2)[C@H](O)[C@H](O)[C@H]1O	–	–	13.3 nM (active)
CCCOC(=O)Cc1ccc(OCC(=O)N(CC)CC)c(OC)c1	-7.4%	–	–
O=C(CCCCl)c1ccc(F)cc1	0.989%	–	–
COC(=O)C1=CCCN(C)C1	-3.77%	inactive	–
CCCC[N+]1(C)[C@@H]2CC(OC(=O)[C@H](CO)c3ccccc3)C[C@H]1[C@@H]1O[C@@H]12 (stereo not given in full)	-24.5%	inactive	–
CCCCC1C(=O)NC(=O)N(C2CCCCC2)C1=O (stereo not given)	-13.7%	–	–
C[C@H]1CNCCc2ccc(Cl)cc21	–	inactive	–
COc1ccc2c(C(=O)c3ccc(Cl)cc3)c(C)n(CC(=O)O)c2c1	-9.6%	–	–
CN1[C@@H]2CC[C@H]1CC(OC(=O)c1cc(Cl)cc(Cl)c1)C2 (stereo not given in full)	-20.4%	–	–
CC1N=C(N)OC1c1ccccc1 (stereo not given)	-30.4%	–	–
Cc1nnc2n1-c1sc(CCC(=O)N3CCOCC3)cc1C(c1ccccc1Cl)=NC2	–	inactive	–
CN(C)C(=O)Oc1cc(OC(=O)N(C)C)cc(C(O)CNC(C)(C)C)c1 (stereo not given)	-6.2%	–	–
CCO[C@H]1O[C@@H]2OC3(C)CC[C@H]4[C@H](C)CC[C@@H]([C@H]1C)[C@@]24OO3	3.38%	–	–

System: HEK293
Assay: as above
Details: Five cell lines viability, CellTiter-Glo ATP luminescence, 48-72 h; max response: hits give low values
In short: as §1

SMILES	outcome	max response	Potency
CCN1CCCC1CNC(=O)C(O)(c1ccccc1)c1ccccc1 (stereo not given)	inactive	–	–
O=C1CN2CCOC2(c2ccccc2Cl)c2cc(Cl)ccc2N1 (stereo not given)	–	-3.36%	–
CN1C2CCC(C)(C)C1CC(OC(=O)C(O)(c1cccs1)c1cccs1)C2 (stereo not given)	–	-10.3%	–
C=CCN1CC[C@]23CCCC[C@H]2[C@H]1Cc1ccc(O)cc13	–	-6.38%	–
COc1cc(C[C@@H](C)N)c(OC)cc1C	–	-43.2%	–
CCOC(=O)C1(c2ccccc2)CCN(CCc2ccc(N)cc2)CC1	–	-24.8%	–
CCC(=O)C(CCN(C)C)(c1ccccc1)c1ccccc1	–	-18.5%	–
ClCc1cccc(Cl)c1	–	-1.26%	–
CC(Cc1ccc2c(c1)OCO2)NO (stereo not given)	–	-1.22%	–
C[C@@H]1C[C@@H]([C@H](O)CC2CC(=O)NC(=O)C2)C(=O)[C@@H](C)C1	–	–	0.469 µM (active)
CNC(C)Cc1ccc2c(c1)OCO2 (stereo not given)	–	-3.37%	–
O=C(O)c1nn(Cc2ccc(Cl)cc2Cl)c2ccccc12	inactive	-10.4%	–
Nc1ccccc1C(=O)OCC(O)CO (stereo not given)	inactive	–	–
COc1ccc(OC)c(CC(C)N)c1 (stereo not given)	–	-0.178%	–
C1CN2CCC1CC2	–	1.2%	–
CCOC(=O)c1cncn1C(C)c1ccccc1 (stereo not given)	inactive	-6.12%	–
COc1cc(CC(C)N)cc2c1OCO2 (stereo not given)	–	-16.7%	–
C[C@]12CC[C@H]3[C@@H](CCC4=CC(=O)CC[C@@H]43)[C@@H]1CC[C@@H]2O	–	0.616%	–

SMILES	outcome	max response	Potency
CCOC(=O)C(c1c(O)c2ccccc2oc1=O)c1c(O)c2ccccc2oc1=O	inactive	–	–
C[C@@H]1CN(C2CCC(C#N)(c3ccc(F)cc3)CC2)CC[C@]1(C(=O)O)c1ccccc1 (stereo not given in full)	–	-6.67%	–
CNC(C)Cc1ccccc1OC (stereo not given)	–	-10.8%	–
O=c1[nH]c2cc(Cl)ccc2n1C1CCNCC1	–	-8.77%	–
O=C(N[C@H]1N=C(c2ccccc2F)c2cccc3c2N(CC3)C1=O)c1cc2ccccc2[nH]1	–	-7.34%	–
CCC1(c2cccc(O)c2)CCCCN(C)C1 (stereo not given)	–	-2.39%	–
COP(=S)(OC)Oc1ccc(S(N)(=O)=O)cc1	–	-8.17%	–
C[C@@H]1O[C@@H](O[C@@H]2C=C3CC[C@@H]4[C@H](CC[C@]5(C)[C@@H](c6ccc(=O)oc6)CC[C@]45O)[C@@]3(C)CC2)[C@H](O)[C@H](O)[C@H]1O	–	–	0.0335 µM (active)
CCCOC(=O)Cc1ccc(OCC(=O)N(CC)CC)c(OC)c1	–	-10.1%	–
O=C(CCCCl)c1ccc(F)cc1	inactive	–	–
COC(=O)C1=CCCN(C)C1	–	2.76% and 4.85%	–
CCCC[N+]1(C)[C@@H]2CC(OC(=O)[C@H](CO)c3ccccc3)C[C@H]1[C@@H]1O[C@@H]12 (stereo not given in full)	inactive	–	–
CCCCC1C(=O)NC(=O)N(C2CCCCC2)C1=O (stereo not given)	–	0.515%	–
C[C@H]1CNCCc2ccc(Cl)cc21	inactive	–	–
CN1[C@@H]2CC[C@H]1CC(OC(=O)c1cc(Cl)cc(Cl)c1)C2 (stereo not given in full)	–	–	26.6 µM (active)
CC1N=C(N)OC1c1ccccc1 (stereo not given)	–	-15.4%	–
CN(C)C(=O)Oc1cc(OC(=O)N(C)C)cc(C(O)CNC(C)(C)C)c1 (stereo not given)	–	-17.2%	–
CCO[C@H]1O[C@@H]2OC3(C)CC[C@H]4[C@H](C)CC[C@@H]([C@H]1C)[C@@]24OO3	–	–	5.96 µM (active)
